Results: PubChem BioAssay (NCI)
About 79,000 compounds went through this panel and 15% of them were active in at least one assay; those are over-represented in the sample as a whole. Active and inactive are the calls of the source. Cut-off read from the data, not from the text of the source: active = growth inhibition above about 70%; inactive = the rest.

Key:
[1] = NCI Yeast Anticancer Drug Screen. Data for the wt1 strain (AID 149);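 note: 0% = growth of vehicle-treated wt1 cultures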; settings: S. cerevisiae wt1 strain (SPY 50644) growth inhibition, hits give high values
Method in brief: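 The wt1 strain was treated with compounds, and growth was compared with vehicle-treated cultures to give inhibition.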

[2] = NCI Yeast Anticancer Drug Screen. Data for the rad50EPP+ strain (AID 151);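 note: 0% = growth of vehicle-treated control cultures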; settings: S. cerevisiae rad50 mutant strain, hits give high values
Method in brief: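 rad50EPP+ yeast treated with test compounds. Readout: growth vs vehicle control.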

[3] = NCI Yeast Anticancer Drug Screen. Data for the mgt1 strain (AID 153); settings: S. cerevisiae mgt1 mutant growth inhibition, hits give high values
Method in brief: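 Growth inhibition relative to vehicle controls was scored for the mgt1 yeast strain after compound exposure.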

[4] = NCI Yeast Anticancer Drug Screen. Data for the rad50 strain (AID 155);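 note: 0% = growth of vehicle-only cultures of the same strain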; settings: S. cerevisiae rad50 strain growth inhibition, hits give high values
Method in brief: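 Cells are treated with compound, grown, and their growth is then scored against vehicle-only cultures of the same repair-deficient yeast strain.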

[5] = NCI Yeast Anticancer Drug Screen. Data for the mec2-1 strain (AID 157); settings: S. cerevisiae mec2-1 strain, hits give high values
Method in brief: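 Growth inhibition is read against vehicle-treated controls after compound exposure of the mec2-1 yeast strain, which is defective in DNA damage repair or cell cycle control.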

[6] = NCI Yeast Anticancer Drug Screen. Data for the rad14 strain (AID 159);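 note: 0% = growth of vehicle-treated control cultures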; settings: S. cerevisiae rad14 strain growth inhibition, hits give high values
Method in brief: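 Readout: yeast growth inhibition, referenced to vehicle-only cultures. Strain bears a defined alteration in DNA damage repair.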

[7] = NCI Yeast Anticancer Drug Screen. Data for the sgs1 mgt1 strain (AID 161);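 note: 0% = growth of cultures given vehicle only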; settings: S. cerevisiae sgs1 mgt1 strain, hits give high values
Method in brief: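 Growth of a repair-deficient yeast mutant was monitored after compound treatment and expressed as inhibition relative to vehicle-treated cultures.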

[8] = NCI Yeast Anticancer Drug Screen. Data for the CLN2oe strain (AID 163);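 note: 0% = growth of vehicle-only control cultures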; settings: S. cerevisiae CLN2oe strain, hits give high values
Method in brief: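 Compound-treated yeast; growth vs vehicle ctrl = % inhibition. Genetically altered strain (cell-cycle control).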

[9] = NCI Yeast Anticancer Drug Screen. Data for the cln2 rad14 strain (AID 165);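 note: 0% = growth equal to vehicle treated cultures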; settings: S. cerevisiae cln2 rad14 strain, hits give high values
Method in brief: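 Growth inhibition, relative to vehicle-treated controls, is the read-out. The test organism is a yeast strain with defined genetic alterations, cln2 rad14.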

[10] = NCI Yeast Anticancer Drug Screen. Data for the bub3 strain (AID 167); settings: S. cerevisiae bub3 mutant strain, hits give high values
Method in brief: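 Part of a panel of yeast mutants defective in DNA damage repair or cell cycle regulation. Each strain is grown with compound, and inhibition is calculated relative to solvent-treated cultures.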

[11] = NCI Yeast Anticancer Drug Screen. Data for the wt2 strain (AID 169);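 note: 0% = growth of vehicle-treated yeast cultures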; settings: S. cerevisiae wt2 strain growth inhibition, hits give high values
Method in brief: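 Compound exposure of yeast; growth compared with vehicle controls; inhibition reported.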

[12] = NCI Yeast Anticancer Drug Screen. Data for the mlh1 strain (AID 171);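 note: 0% = growth of vehicle-treated control cultures of the same strain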; settings: S. cerevisiae mlh1 strain growth inhibition, hits give high values
Method in brief: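 Compounds are applied to a genetically altered yeast strain, and its growth is compared with that of vehicle-treated cultures to give percent inhibition.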

[13] = NCI Yeast Anticancer Drug Screen. Data for the sgs1 strain (AID 173);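 note: 0% = growth of vehicle-only control cultures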; settings: S. cerevisiae sgs1 mutant, hits give high values
Method in brief: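 Compounds applied to genetically altered yeast; growth compared with vehicle-treated cultures to give % inhibition.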

[14] = NCI Yeast Anticancer Drug Screen. Data for the mlh1 rad18 strain (AID 175); settings: S. cerevisiae mlh1 rad18 strain growth inhibition, hits give high values
Method in brief: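 Cells of a genetically altered yeast strain, deficient in DNA damage repair, were treated with compound. Their growth was then compared with that of vehicle-treated cultures to give inhibition.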

[15] = NCI Yeast Anticancer Drug Screen. Data for the rad18 strain (AID 177); settings: S. cerevisiae rad18 mutant growth inhibition, hits give high values
Method in brief: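 Compounds are applied to a repair-deficient yeast strain, and growth is compared with that of vehicle-treated cultures to give percent inhibition.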

[16] = at 5.0 µM (retest, dose inferred, filed as 0.5)
[17] = at 50.0 µM (retest, dose inferred, filed as 5.0)

Measured: growth inhibition

CCOC(=O)C1C2c3ccccc3C(c3ccccc32)C1C(=O)OCC (stereo not drawn)
inactive: [1]; at 1.2 µM -1% | [1]; at 3.7 µM -2% | [1]; at 11.0 µM -1% | [1]; at 33.0 µM 2% | [2]; at 1.2 µM -1% | [2]; at 3.7 µM -2% | [2]; at 11.0 µM 2% | [2]; at 33.0 µM -2% | [2]; at 100.0 µM 1% | [3]; at 1.2 µM -1% | [3]; at 3.7 µM 1% | [3]; at 11.0 µM 4% | [3]; at 33.0 µM 7% | [4]; at 1.2 µM 3% | [4]; at 3.7 µM 3% | [4]; [16] 13% | [4]; at 11.0 µM 8% | [4]; at 33.0 µM 15% | [4]; at 50.0 µM 17.3% | [5]; at 1.2 µM -1% | [5]; at 3.7 µM 1% | [5]; [16] -8% | [5]; at 11.0 µM 3% | [5]; at 33.0 µM 6% | [5]; [17] 1% | [6]; at 1.2 µM 5% | [6]; at 3.7 µM 7% | [6]; at 11.0 µM 12% | [6]; at 33.0 µM 16% | [7]; [16] 2% | [8]; at 1.2 µM 7% | [8]; at 3.7 µM 7% | [8]; at 11.0 µM 19% | [8]; at 33.0 µM 30% | [9]; [16] -4% | [9]; [17] 28% | [9]; at 50.0 µM 56.7% | [10]; at 1.2 µM 0% | [10]; at 3.7 µM 8% | [10]; [16] 18% | [10]; at 11.0 µM 11% | [10]; at 33.0 µM 17% | [10]; [17] 60% | [10]; at 50.0 µM 49% | [11]; at 1.2 µM -12% | [11]; at 3.7 µM -11% | [11]; at 11.0 µM 7% | [11]; at 33.0 µM 6% | [12]; at 1.2 µM -1% | [12]; at 3.7 µM 6% | [12]; at 11.0 µM 7% | [12]; at 33.0 µM 16% | [13]; at 1.2 µM -9% | [13]; at 3.7 µM -19% | [13]; at 11.0 µM 12% | [13]; at 33.0 µM 19% | [14]; [16] 16% | [14]; at 50.0 µM 53.1% | [15]; at 1.2 µM 1% | [15]; at 3.7 µM 8% | [15]; at 11.0 µM 9% | [15]; at 33.0 µM 11%
active: [1]; at 100.0 µM 79% | [3]; at 100.0 µM 93% | [4]; [17] 77% | [4]; at 100.0 µM 91% | [5]; at 50.0 µM 74.7% | [5]; at 100.0 µM 89% | [6]; at 100.0 µM 90% | [7]; [17] 89% | [7]; at 50.0 µM 80.2% | [8]; at 100.0 µM 93% | [10]; at 100.0 µM 76% | [11]; at 100.0 µM 95% | [12]; at 100.0 µM 86% | [13]; at 100.0 µM 97% | [14]; [17] 87% | [15]; at 100.0 µM 91%
